Assay outcomes deposited in PubChem by several laboratories.
Hits are enriched below; roughly 27% of the tested compounds scored in any of these assays.
CYP2C19 activ: cytochrome P450 2C19 (human) activation; recombinant CYP2C19, luciferin-H EGE luminescence; hits give high values; 0 = fully inhibited enzyme, 1 = untreated enzyme; AID 1025; activation factor at 5 µM; 96,000 tested, under 10 active; P33261;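 active = activation factor of at least 2 at 5 µM in the primary screen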;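 note: 0 = wells with 2.5 mM tranylcypromine and 1 = vehicle-only wells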
CYP2C9 act: CYP2C9 (human) activation | activation factor at 5 µM | hit rate 1.4% among 96,000 | recombinant CYP2C9, luciferin-H conversion, luminescence; hits give high values; factor 1 = untreated enzyme, 0 = blocked | AID 1024 | P11712;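 active = activation factor of 2 or more for CYP2C9 at a 5 µM dose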;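 note: 0 = sulfaphenazole-blocked wells and 1 = vehicle-only wells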
Cav3 T inh: blocks human Cav3.2 T-type calcium channel; Cav3.2-expressing cells, Fluo-4 calcium fluorescence FDSS; hits give low values; B-score at 10 µM; hit rate 4% among 100,000; O95180;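 active = single-dose well whose peak fluorescence ratio is a statistical outlier from its plate by either plate-standardised score or position-corrected B-score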
CYP2C9 inh: blocks human cytochrome P450 2C9; hit rate 20% among 96,000; AID 777; CYP2C9 Supersomes, luciferin-H conversion, luminescence; inhibition, % at 5 µM; P11712;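 active = blocking of liver enzyme CYP2C9 beyond about 50% at 5 µM, limit read from the data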
PTK2B oligo ant: blocks oligomerization of human Pyk2 in cells. Q14289. Q293 cells, Pyk2 FERM NanoBiT luminescence; hits give low values. z-score (the deposit names both 25 µM and 10 µM). hit rate 0.83% among 99,000. AID 1347419;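 active = Z-score of -3 or lower, scaled per plate to the spread of control and sample wells; inactive = z-score above -3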;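 note: negative z-score means lost luminescence so less FERM oligomerization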
CYP2C19 inh: inhibitors of human CYP2C19; P33261; hit rate 21% among 96,000; AID 778; CYP2C19 Supersomes, luciferin-H EGE luminescence, 30 min; inhibition, % at 5 µM;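 active = CYP2C19 inhibition above a set limit at 5 µM in the primary screen, cut at about 50% in these data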;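 note: plate controls were negative control wells for no effect and 2.5 mM tranylcypromine positive control for full effect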
* hit, by the source's call.

Cc1nn(Cc2cccc(F)c2)c(C)c1NC(=O)c1c([N+](=O)[O-])c(C)nn1C was read as CYP2C19 activ 0.2, CYP2C9 act 0.4, Cav3 T inh 0.098, CYP2C9 inh 62*, PTK2B oligo ant 0.19 and CYP2C19 inh 76*.
For Cn1c(=O)c2c(nc(N3CCCCCC3)n2CC(O)COc2ccccc2)n(C)c1=O (stereo not drawn) the results were CYP2C19 activ 0.9, CYP2C9 act 0.7, Cav3 T inh -1.5, CYP2C9 inh 28, PTK2B oligo ant -0.5 and CYP2C19 inh 7.
Screening CC1CN(Cc2nc3c(c(=O)n(C)c(=O)n3C)n2CCc2ccccc2)CC(C)O1 (stereo not drawn) returned Cav3 T inh 0.34 and PTK2B oligo ant 2.9.
For Cc1sc(NC(=O)CSc2nnc(-c3ccccc3)o2)c(C#N)c1C the results were CYP2C19 activ 0.6, CYP2C9 act 0.6, Cav3 T inh 3.2, CYP2C9 inh 38, PTK2B oligo ant -0.33 and CYP2C19 inh 42.
For COc1cccc(COCCN2CCN(S(=O)(=O)c3ccc(C)cc3)CCC2=O)c1 the results were Cav3 T inh 0.31.
`CC(C)(C)NC(=O)Cn1nnc(-c2ccc(Cl)cc2)n1` gave CYP2C19 activ 0.6, CYP2C9 act 1, Cav3 T inh -2.7, CYP2C9 inh -1, PTK2B oligo ant 1.7 and CYP2C19 inh 43.
`Cc1cc(C)n(C(=O)CN2C(=O)COc3ccccc32)n1` gave CYP2C19 activ 0.2, CYP2C9 act 0.4, Cav3 T inh -1.5, CYP2C9 inh 57*, PTK2B oligo ant -0.49 and CYP2C19 inh 80*.
Screening CCC1(C)Cc2c(sc3c2c(=O)n(C)c2nnc(SCCc4ccccc4)n32)CO1 (stereo not drawn) returned CYP2C19 activ 1.1, CYP2C9 act 1.1, Cav3 T inh 0.72, CYP2C9 inh -6, PTK2B oligo ant -0.2 and CYP2C19 inh -5.
For COc1ccccc1NC(=O)CSc1nnc(C2CCCCC2)n1C the results were CYP2C19 activ 0.3, CYP2C9 act 0.9, Cav3 T inh 0.043, CYP2C9 inh 8, PTK2B oligo ant 0.08 and CYP2C19 inh 65*.
Screening Cn1nc(Oc2nc(N3CCOCC3)nc(N3CCOCC3)n2)ccc1=O returned CYP2C19 activ 1.1, CYP2C9 act 1.1, Cav3 T inh 0.44, CYP2C9 inh -6, PTK2B oligo ant -0.01 and CYP2C19 inh -5.
`COc1ccc(S(=O)(=O)Cc2ccc(C(=O)NCc3cccnc3)o2)cc1` gave CYP2C19 activ 0.1, CYP2C9 act 0.4, Cav3 T inh -0.6, CYP2C9 inh 58* and CYP2C19 inh 90*.
Cc1nn(Cc2cccc(C(=O)Nc3ccn(Cc4c(F)c(F)cc(F)c4F)n3)c2)c(C)c1[N+](=O)[O-] was read as CYP2C19 activ 0.1, CYP2C9 act 0.1, Cav3 T inh -3, CYP2C9 inh 93*, PTK2B oligo ant -1.1 and CYP2C19 inh 86*.
For O=C1c2ccccc2-c2cccc(NS(=O)(=O)c3ccc(C(F)(F)F)cc3)c21 the results were CYP2C19 activ 1, CYP2C9 act 0.1, Cav3 T inh -0.79, CYP2C9 inh 88*, PTK2B oligo ant -1.4 and CYP2C19 inh 2.
`CCOC(=O)c1sc(NC(=O)c2cccs2)cc1C` gave CYP2C19 activ 0.6, CYP2C9 act 0.4, Cav3 T inh -0.059, CYP2C9 inh 65*, PTK2B oligo ant -1.3 and CYP2C19 inh 43.
Screening CN(C)c1ccc(/C=C2\SC(=S)N(Nc3ncc(C(F)(F)F)cc3Cl)C2=O)cc1 returned CYP2C19 activ 1, CYP2C9 act 1.2, Cav3 T inh -5.1*, CYP2C9 inh -18, PTK2B oligo ant -3.4* and CYP2C19 inh 2.
`CCCOc1cc(C)c(S(=O)(=O)NCCOC)cc1C` gave CYP2C19 activ 0.7, CYP2C9 act 0.7, Cav3 T inh -0.14, CYP2C9 inh 26, PTK2B oligo ant -0.05 and CYP2C19 inh 28.
CC(=O)NC(NC(=S)Nc1ccc(N=Nc2ccccc2)cc1)C(Cl)(Cl)Cl (stereo not drawn) was read as CYP2C19 activ 0.7, CYP2C9 act 0.7, Cav3 T inh -0.49, CYP2C9 inh 27, PTK2B oligo ant -1.7 and CYP2C19 inh 27.
O=C(Cn1nnc(-c2ccccc2F)n1)Nc1ccc2c(c1)OCO2 was read as CYP2C19 activ 0.5, CYP2C9 act 0.6, Cav3 T inh -1.6, CYP2C9 inh 45, PTK2B oligo ant 0.79 and CYP2C19 inh 48.
Screening CSCC[C@H](NC(=O)C1CCN(S(=O)(=O)c2ccc(C)cc2)CC1)C(=O)NCc1ccco1 returned CYP2C19 activ 1.1, CYP2C9 act 1, Cav3 T inh 2.6, CYP2C9 inh -1, PTK2B oligo ant 0.25 and CYP2C19 inh -6.
`Cc1ccc(N=Cc2nc(-c3ccco3)oc2O)cc1` gave CYP2C19 activ 0.7, CYP2C9 act 0.4, Cav3 T inh 0.38, CYP2C9 inh 56*, PTK2B oligo ant 0.37 and CYP2C19 inh 26.
C[C@@]12CC(=O)NC1N(C(=O)c1cccc(C(F)(F)F)c1)C(c1ccccc1O)C2 (stereo partly drawn) was read as CYP2C19 activ 0.4, CYP2C9 act 0.3, Cav3 T inh 0.47, CYP2C9 inh 69*, PTK2B oligo ant -0.5 and CYP2C19 inh 56*.
CCOCCCNCc1cccc(OC)c1 was read as CYP2C19 activ 0.6, CYP2C9 act 0.9, Cav3 T inh 1, CYP2C9 inh 15, PTK2B oligo ant 1.9 and CYP2C19 inh 38.
COc1cc2c(c(OC)c1OC)-c1c(cc(OC)c(OC)c1OC)C[C@](C)(O)[C@@H](C)C2 was read as Cav3 T inh 0.62.
Screening COc1ccc(-n2c(Cc3cccn3C)nnc2SCC(=O)Nc2ccc(C)c(Cl)c2)cc1 returned CYP2C19 activ 0.9, CYP2C9 act 0.7, Cav3 T inh -4.2*, CYP2C9 inh 27 and CYP2C19 inh 12.
For CCn1c(SCC(=O)Nc2nc(-c3ccccc3)cs2)nnc1-c1ccccc1 the results were CYP2C19 activ 0.1, CYP2C9 act 0, Cav3 T inh -3.1, CYP2C9 inh 96*, PTK2B oligo ant -0.95 and CYP2C19 inh 94*.
For Cc1cc(=O)n2nc(-c3ccc(C(F)(F)F)cc3)sc2n1 the results were CYP2C19 activ 1.3, CYP2C9 act 1.1, Cav3 T inh 0.4, CYP2C9 inh -15, PTK2B oligo ant 0.86 and CYP2C19 inh -27.
